FLuc modulator: inhibits or activates purified firefly luciferase, miR-21 counter-screen. 360,000 compounds, 6.9% hits. Potency, µM (highest dose often 57.5 µM), for the others: at the highest dose activity change, negative = inhibition, hits mostly inhibitors. purified FLuc, Km substrates, luminescence inhibition. P08659;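 also: plate controls were vehicle for no effect and reference inhibitor for full effect; nearly all actives have a fitted effect of over 55% in size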
Target sequence (P08659 whole entry, looked up): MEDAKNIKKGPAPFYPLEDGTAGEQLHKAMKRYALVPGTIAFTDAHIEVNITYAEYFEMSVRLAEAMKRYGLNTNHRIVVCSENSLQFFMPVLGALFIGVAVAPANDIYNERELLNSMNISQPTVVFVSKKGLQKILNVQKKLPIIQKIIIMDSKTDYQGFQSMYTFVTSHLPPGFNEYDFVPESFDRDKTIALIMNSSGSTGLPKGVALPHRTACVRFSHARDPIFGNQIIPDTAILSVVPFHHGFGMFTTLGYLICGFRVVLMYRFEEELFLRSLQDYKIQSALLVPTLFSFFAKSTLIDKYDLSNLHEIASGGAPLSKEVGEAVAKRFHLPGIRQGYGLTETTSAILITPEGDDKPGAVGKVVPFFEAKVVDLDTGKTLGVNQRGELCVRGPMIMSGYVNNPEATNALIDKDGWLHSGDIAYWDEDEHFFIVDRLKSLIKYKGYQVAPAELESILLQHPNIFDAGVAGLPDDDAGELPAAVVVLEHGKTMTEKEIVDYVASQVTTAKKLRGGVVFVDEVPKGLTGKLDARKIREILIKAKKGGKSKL
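Purified P. pyralis luciferase (10nM final) with 10uM D-luciferin and 10uM ATP (Km levels) in 50mM Tris acetate pH 7.5, 10mM Mg acetate, 0.01% Tween-20, 0.05% BSA; qHTS 6-point titration, ~60 µM downward; luminescence read.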
NPC1 prom act: activators of NPC1 promoter | Huh7 NPC1 promoter luciferase reporter, 24 h | Potency, µM (highest dose often 9.22 µM), without a hit: at the top dose activation, usual class: activators | 320,000 compounds, 2.4% hits | AID 485313; also: % of control where 0% means no effect; nearly all actives have a fitted effect of over 60% in size
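Readout is luciferase luminescence, reflecting NPC1 promoter activation in stably transfected Huh7 cells after 24 h compound exposure at 37 °C in reduced-serum medium with 10% FBS.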
Rab9 prom act: activators of Rab9 promoter; Huh7 Rab9 promoter-luciferase reporter, luminescence, 24 h; Potency, µM (highest dose often 9.22 µM), for the others: at the top dose activation, negative = inhibition, actives largely listed as activators; 320,000 compounds, 2.8% hits; AID 485297; also: % of control where 0% means no effect; nearly all actives have a fitted effect of over 60% in size
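Measured in stably transfected Huh7 cells bearing a Rab9 promoter–luciferase construct: 24 h compound treatment at 37 °C, followed by luminescence detection.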
KinaseGlo FLuc: Kinase-Glo luciferase inhibition (counter-screen) | Q27757 | Kinase-Glo luciferase, ATP luminescence, 8 min | Potency, µM (highest dose often 38.3 µM), for the others: at the highest dose activity change, negative = inhibition, actives largely listed as inhibitors | 200,000 compounds, 0.28% hits | AID 1379; also: % is scaled to controls: 0 for no effect and ±100 for the full control effect; nearly all actives have a fitted effect of over 60% in size
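Kinase-Glo luciferase light output from ATP and luciferin was measured with 10 uM ATP, within the enzyme's linear range. Buffer: 50 mM imidazole pH 7.2, 50 mM KCl, 7 mM MgCl2, 0.01% Tween 20, 0.05% BSA; luminescence read after 8 min at ambient temperature.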
ELG1 genotoxic: induces genotoxicity in HEK293T cells with luciferase-tagged ELG1; HEK293T ELG1-luciferase reporter, luminescence, 16 h; Potency, µM (doses to about 46 µM), for the others: top-dose activity change, positive = activation, actives largely listed as activators; AID 504466; 330,000 compounds, 1.3% hits; also: % of control where 0% means no effect; nearly all actives have a fitted effect of over 60% in size
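16 hr compound incubation (37 °C, 5% CO2) of HEK293T cells carrying luciferase-tagged ELG1; luciferase then measured by ONE-Glo luminescence after 30 min at RT.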
SMN2 splice enh: increases expression of the SMN2 splice variant | HEK293 SMN2-luciferase splicing reporter, luminescence, 30-36 h | Potency, µM (series often up to 46.1 µM), inactives show top-dose activity change, positive = activation, hits mostly activators | 210,000 compounds, 2.8% hits | AID 1458; also: % of control where 0% means no effect; nearly all actives have a fitted effect of over 55% in size
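qHTS luciferase splicing reporter: luminescence rises when SMN2 exon 7 is included in transfected HEK293 cells. Compound exposure lasted 30-36 h at 37C, with 4.5 mM final sodium butyrate as control, followed by a ONE-Glo read.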
* marks the source's active call; other numbers are inactive results; ? = inconclusive; / = no result given; [ ] = another dose, or the depositor's remark. Shown are actives, neighbours in structure and some others; about 7.5% of the full set was active somewhere. Calls follow the shape of the dose curve; as a rule, active = well fitted curve in the direction sought with a large enough effect; inconclusive = small, poorly fitted or top-dose-only effect, or another doubt; inactive = no such curve, though single readings can be large; an effect the other way counts as inactive or inconclusive. Potency is read from the fitted curve at half-maximal effect.

SMILES | FLuc modulator | NPC1 prom act | Rab9 prom act | KinaseGlo FLuc | ELG1 genotoxic | SMN2 splice enh
O=C(Nc1nc2ccccc2s1)c1ccc(N2CCCCC2)c([N+](=O)[O-])c1 | 9.5µM* | ? | 2µM* | 3% | -4% | 5%[1.84 µM]
CCOc1cc(Cl)c(S(=O)(=O)n2ccnc2)cc1Cl | -11% | / | / | / | / | 3%
C/C(=C\c1ccccc1)C(=O)Nc1cc(C)on1 | 15µM* | 20% | ? | -5% | ? | -33%
COc1cccc([C@@H]2Oc3ccc(OC)cc3C(=O)[C@H]2OC(=O)Nc2ccc(OC(F)F)cc2)c1 | / | / | / | 2% | / | -3%
Cc1c(C)c2ccc(OCC(=O)NCc3ccccn3)cc2oc1=O | 4% | -5% | 3% | / | 8% | /
O=C(Nc1ccc(Nc2ccccc2)cc1)c1ccc(F)cc1 | 19µM* | 16% | 12% | / | 3% | /
CC(C)Cn1c(N)c(C(=O)COC(=O)[C@@H]2CCCN2C(=O)c2cccs2)c(=O)n(C)c1=O | 0% | 8% | 9% | 0% | -3% | -23%
COC(=O)c1nc(-c2ccc(C)cc2)oc1N(C)C | 19µM* | 11% | 10% | -12% | 12% | 1%
NS(=O)(=O)c1ccc(NC(=O)CNC(=O)c2ccc3c(c2)OCO3)cc1 | / | / | / | / | -3% | /
COc1cc2cc(C(=O)Nc3ccccc3)c(N)nc2cc1OC | 12µM* | 2% | -1% | 0% | 0% | -7%
CC(=O)Nc1ccc(C(=O)COC(=O)c2cccs2)c(F)c1 | 3.4µM* | 2.8µM* | 3.5µM* | / | ? | /
Cn1cccc1C(=O)N1CCC2(CCN(Cc3ccncc3)CC2)CC1 | / | / | / | -2% | / | -2%
Cc1cccc(NC2=NC(C)(C)N=C(N)N2)c1C | 6% | 1% | 2% | 3% | 4% | 0%
Cc1nc2ccc(NC(=O)c3ccc([N+](=O)[O-])cc3)cc2s1 | -2% | 11% | 13% | 3% | 8% | -14%
CCC(Sc1nncn1C)C(=O)Nc1nnc(-c2ccccc2Cl)s1 (stereo not given) | -20% | 16% | 3% | 0% | ? | 22%
Cc1ccccc1/C=c1\s/c(=C\C(=O)C(C)(C)C)[nH]c1=O | 17µM* | -1% | -1% | -1% | -11% | -15%
Nn1c(SCc2ccccc2F)nnc1-c1cccnc1 | ? | ? | 2.2µM* | / | ? | /
COc1cccc(CCNC(=O)c2cnc3sc(N4CCOCC4)nn3c2=O)c1 | 4% | / | / | / | / | 16%
COC(=O)c1c(-c2ccncc2)csc1NC(=O)c1ccoc1C | 8.5µM* | 2.8µM* | 2µM* | 2% | ? | 11µM*
Cc1nc(N)sc1-c1csc(Nc2cccc(C(=O)O)c2)n1 | 7.6µM* | 17% | 15% | / | -7% | /
O/N=C\c1cnc(N2CCN(c3ccccc3)CC2)s1 | 17µM* | 16% | ? | / | ? | /
CC(C)Oc1ccc(N2C(=O)c3ccccc3C2=O)cc1 | 7.6µM* | 1% | 0% | -1% | ? | -18%
C/C(=N/OCO/N=C(\C)c1ccccc1)c1ccccc1 | 13% | 0% | -4% | 2% | 2% | 253%
Cc1ccccc1Nc1nnc(SCC(=O)c2c(N)n(C3CC3)c(=O)[nH]c2=O)s1 | -2% | -1% | -5% | / | -2% | /
c1cncc(CNc2ccc3c(c2)OCO3)c1 | -19% | 11% | 2% | 15% | 9% | -5%
SMILES | FLuc modulator | NPC1 prom act | Rab9 prom act | KinaseGlo FLuc | ELG1 genotoxic | SMN2 splice enh
O=C(COc1ccccc1F)Nc1ccc(S(=O)(=O)N2CCCC2)cc1 | 4% | -3% | -1% | / | -2% | /
Cc1csc(NC(=O)/C=C/c2ccco2)n1 | 6.7µM* | 13% | 2.8µM* | -3% | ? | 16µM*
O=C(CSc1nc(-c2cccc(F)c2)[nH]c1-c1ccccc1)Nc1ccc2c(c1)OCCO2 | ? | / | / | / | / | 37%
CCOC(=O)C(=CNc1ccc(C)cc1C)C(=O)OCC | 15µM* | -1% | -7% | 3% | -2% | 2%
CCOc1ccc(/C=N/NC(=O)c2cc3c(OC)cccc3[nH]2)cc1 | ? | -5% | -5% | / | 6% | /
Oc1ccccc1CNc1ccc2c(c1)OCCO2 | 12µM* | 14% | 3.5µM* | -5% | ? | /
COc1ccc(NC(=O)CCCn2c(=O)c3cccn3c3ccccc32)c(OC)c1 | 0.85µM* | / | / | / | / | /
CCOC(=O)c1c(NC(=O)CSc2nc3nc(C)cc(C)n3n2)sc(CC)c1C | -2% | -11% | 1% | -2% | 4% | -3%[1.84 µM]
Clc1cccc(CSc2ccc(-c3ccco3)nn2)c1 | 21µM* | 12% | 27% | -3% | 8% | 26%
COc1ccccc1Nc1nnc(SCC(=O)NC(=O)Nc2ccc3c(c2)OCCO3)s1 | 1% | -1% | -7% | 5% | ? | /
COc1ccccc1N1CCN(C2=Nc3cccc4cccc2c34)CC1 | 3.4µM* | ? | ? | 0% | 5% | /
N/C(=N\N=C/c1ccc(F)cc1)N/N=C\c1ccc(F)cc1 | 6µM* | -1% | -3% | / | 5% | /
COc1ccc(COC(=O)N/N=C(\C)CC(=O)Nc2ccc(Cl)cn2)cc1 | -1% | -2% | 0% | / | 2% | /
Clc1ccc(C2=Nc3cc(Cl)ccc3OC2)cc1 | 7.6µM* | ? | ? | -1% | ? | ?
O=C(Nc1ccc(NC(=O)c2cccs2)cc1)c1cccs1 | -1% | ? | ? | / | ? | /
Cc1ccc(NC(=O)NC2CCCCCCC2)cc1C | 7.6µM* | 4µM* | 3.5µM* | / | ? | /
Cc1ccc(NN=C2c3ccccc3-c3ccccc32)cc1 | 15µM* | ? | ? | -1% | ? | 27%
CC(C)c1ccc(NC(=O)c2n[nH]c(=O)c3ccccc23)cc1 | -1% | ? | 1.6µM* | -3% | ? | 5.6µM*
COc1ccc2c(C)cc(SCC(=O)c3ccc4c(c3)OCO4)nc2c1 | ? | -1% | 7% | 1% | -7% | -11%
O=C(NCc1ccccc1Cl)c1ccc(S(=O)(=O)Nc2cccc(C(F)(F)F)c2)cc1 | -2% | -4% | -5% | -1% | -1% | -8%
O=Cc1ccc(OCC(=O)N2CCc3ccccc32)c(Br)c1 | 7.6µM* | 6% | 19% | / | ? | /
COc1ccc(OCCCCn2c(C3CC(=O)N(c4cccc(Cl)c4)C3)nc3ccccc32)cc1 (stereo not given) | -1% | / | / | / | / | -32%
CCOC(=O)C1CCN(C(=O)c2cc3c(ccc4ccccc43)o2)CC1 | 12µM* | 2.5µM* | 0.45µM* | / | 9.2µM* | /
Fc1ccccc1Nc1n[nH]c(=S)s1 | ? | 14% | ? | 0% | ? | 13µM*

Screening data from PubChem.
